# Data from the supplement of paper PMC3334620.
# In all, about 33,000 sequences were measured (“E-score (-0.5 to 0.5)”: median about -0.056, highest 2% from about 0.38 on). The sample as a whole holds a higher share of the highest values than the screen did.
# Target: Stb4 (UniProt P50104)
# Test: PBM E-score (8-mer binding enrichment) (E-score (-0.5 to 0.5)); higher = stronger / more preferred TF binding
# Conditions: protein concentration: 200 nM; construct: GST-DNA-binding domain
# How it was run: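 GST-tagged yeast TFs (full-length or DNA-binding domain) were made by PURExpress in vitro transcription/translation and applied at about 100-200 nM to universal all-10-mer Agilent arrays. The arrays were made double-stranded by primer extension, on fresh or once-stripped slides. Bound protein was detected with fluorescent anti-GST, and scans were normalised with masliner. Each ungapped eight-base word, pooled with its reverse complement, received an E-score (modified Wilcoxon-Mann-Whitney statistic) from the Universal PBM Analysis Suite.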
# Chain of UniProt P50104 (P50104 whole entry): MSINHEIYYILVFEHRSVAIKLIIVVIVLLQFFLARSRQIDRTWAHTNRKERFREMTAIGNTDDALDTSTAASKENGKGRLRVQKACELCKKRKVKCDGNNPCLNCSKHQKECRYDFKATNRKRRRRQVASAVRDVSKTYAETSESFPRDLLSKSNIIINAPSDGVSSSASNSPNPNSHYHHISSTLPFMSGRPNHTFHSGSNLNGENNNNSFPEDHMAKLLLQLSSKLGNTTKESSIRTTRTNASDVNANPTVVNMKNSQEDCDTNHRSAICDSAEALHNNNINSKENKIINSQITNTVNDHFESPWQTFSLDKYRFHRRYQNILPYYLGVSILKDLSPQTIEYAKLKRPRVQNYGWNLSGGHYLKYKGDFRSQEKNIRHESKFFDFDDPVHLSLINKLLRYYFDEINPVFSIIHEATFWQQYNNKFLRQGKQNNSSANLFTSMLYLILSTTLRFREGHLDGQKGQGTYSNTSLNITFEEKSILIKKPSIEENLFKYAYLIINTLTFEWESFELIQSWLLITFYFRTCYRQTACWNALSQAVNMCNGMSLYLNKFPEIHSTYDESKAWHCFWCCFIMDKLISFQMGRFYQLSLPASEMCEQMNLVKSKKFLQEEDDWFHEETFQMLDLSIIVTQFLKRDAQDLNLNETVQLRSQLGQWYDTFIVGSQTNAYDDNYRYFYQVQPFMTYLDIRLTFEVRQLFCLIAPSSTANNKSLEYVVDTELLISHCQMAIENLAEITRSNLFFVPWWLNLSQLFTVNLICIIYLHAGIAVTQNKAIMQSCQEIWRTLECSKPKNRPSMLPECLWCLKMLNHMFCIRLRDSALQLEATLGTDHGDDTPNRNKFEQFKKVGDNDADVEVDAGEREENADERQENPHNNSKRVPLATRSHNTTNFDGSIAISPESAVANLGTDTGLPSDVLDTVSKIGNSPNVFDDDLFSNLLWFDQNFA
row,Sequence,PBM E-score
1,CACCCAAA,-0.0471
2,AGCCTAGG,-0.0301
3,CCGAAGAA,0.402
4,ACCCATAG,-0.221
5,CTCGGCGC,0.383
6,ACCATATA,-0.114
7,GTGGTGAA,0.0732
8,AGAGGGCA,-0.289
9,CGAACGGA,0.327
10,CGGATACG,0.409
11,CTACAGTA,-0.139
12,CCGGAAAG,0.366
13,GACCTTAA,-0.145
14,GTGCCGAA,0.441
15,AGGATCCT,-0.218
16,CTCCTCGA,-0.284
17,GAGGAGTA,-0.00803
18,ATGCCGAG,0.423
19,ATTGGATA,-0.121
20,AACATCCG,0.45
21,AGCTTCCC,-0.00142
22,AACTGTCC,0.0472
23,CGATCATC,0.0839
24,AGAGCCGG,0.24

row,Sequence,PBM E-score
1,CTGCCGAC,0.331
2,CTCCCGAC,0.33
3,ATCTATTA,0.0372
4,ATTGGATC,-0.0271
5,CCGAGCAC,0.413
6,ATCCTCGA,-0.25
7,CACGAGAG,-0.136
8,AGCCGATC,0.313
9,CACTCGAA,-0.267
10,ATCGGGCA,0.125
11,GTTCGGGA,0.453
12,ACCCGTTA,0.269
13,CAGGGGCG,-0.182
14,ACAGCCGG,0.35
15,GGACCCTA,-0.144
16,AACGACGT,-0.166
17,CCCGTACC,0.245
18,CCTCGAAC,-0.249
19,AGCATTGG,-0.12
20,AGCTTCGA,-0.189
21,CCCGGAAA,0.39
22,GAAACAGA,-0.0644
23,ACTTCGCA,-0.156
24,ACGTTTTC,0.0722

row,Sequence,PBM E-score
1,AAATCCGA,0.396
2,AGCCGAGA,0.436
3,CTACCCGC,0.273
4,ATCGGCCG,0.305
5,GATAGCGA,-0.0238
6,CGGGTAGC,0.37
7,CGGGCGAA,0.158
8,CCTCGCTA,-0.29
9,CCGGGGTA,0.155
10,ACCGGATA,0.388
11,CCCTTACA,-0.0902
12,GCGGGTCA,0.0978
13,ACGAAGAG,-0.117
14,ATTCGGCC,0.271
15,ATGGATAA,0.024
16,CTCCCGAA,0.43
17,CGTTAGCA,-0.0245
18,AATAACTC,-0.0405
19,AGCCGGAA,0.395
20,TGACGAAA,-0.207
21,ACTTCGCG,0.116
22,CTCGGTTA,0.44
23,ATGAAAAT,0.0835
24,CGAGCTAC,0.0965

row,Sequence,PBM E-score
1,TACTCAAA,-0.108
2,GTTTAGAA,-0.0425
3,AAGCGGCA,0.133
4,ATCCGAGA,0.471
5,ATGGGCGC,-0.158
6,AATCCGTA,0.12
7,GTAGCAAA,-0.0766
8,GGACTTCA,-0.0404
9,CGCTCGGC,0.412
10,AGTTCCGG,0.419
11,ATGATCCC,0.157
12,CCTTCCGA,0.451
13,CACGGATA,0.385
14,AATGAAAG,-0.0359
15,GCCCGGAC,0.229
16,CACCTGAG,-0.337
17,CTCGAATA,0.0163
18,ACCGAAAG,0.231
19,AGGCTCTA,-0.08
20,ACTCGGGC,0.263
21,CCCTGCTA,-0.236
22,CCGAAATC,0.405
